Reference: PubChem BioAssay AID429 (Emory University Molecular Libraries Screening Center, 2006)
In all, about 64,000 compounds went through this assay and about 220 (0.34%) were called active. This excerpt belongs to a sample that is enriched for actives. Values without a mark were called inactive.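 How the source made its calls: active means inhibition above 50%; inactive means the rest.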

Biological target: Heat shock protein HSP 90-alpha (Homo sapiens) (UniProt P07900)
Experiment: tumor Hsp90 inhibitors, primary screen, cell lysate, fluorescence polarization, NCI-N417 lysate (AID 429);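 further: 0% = tracer plus lysate wells and 100% = tracer alone without lysate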
Conditions: NCI-N417 lysate Hsp90, Cy3B-geldanamycin FP displacement; at 30 µM; stronger effect = higher value

| SMILES | inhibition |
| --- | --- |
| Cn1cccc1C1(C(F)(F)F)NCCNC1=O (stereo unspecified) | -0.05% |
| O=C(CCc1ccccc1)Nc1ccc(NC(=O)C2CC2)nc1 | -2.83% |
| Cc1ccc(NC(=O)CS(=O)CC(=O)N(c2ccccc2)C(C)C(=O)NC2CCCC2)cc1 (stereo unspecified) | -0.1% |
| O=C(CCC(=O)c1cccs1)NCc1ccccc1 | -2.27% |
| CCOC(=O)Nc1ccc2c(c1)N(C(=O)CN1CCN3CCCC3C1)c1ccccc1CC2 (stereo unspecified) | -6.22% |
| COc1cc(NCCCC#N)c2ncccc2c1 | -2.3% |
| CCSc1nc2c(c(=O)[nH]1)C(c1cccnc1)C(C(=O)OC(C)C)=C(C)N2 (stereo unspecified) | -0.2% |
| Nc1cc(O)cc2cccnc12 | 150% (active) |
| Cc1cc(C)nc(SCc2nnc(SCC(=O)OC3CCCCC3)o2)n1 | -0.1% |
| Cc1coc2c(O)cc3c(c12)OC1(N2CCCCC2)C(=O)NCCCC31 (stereo unspecified) | 96.8% (active) |
| CCC/C(O)=C1\C(=O)CC(C)(C)CC1=Nc1ccccc1OC | -4.54% |
| COc1ccc(-n2c(SCC(=O)NCc3cccs3)nnc2-c2ccoc2C)cc1 | -1.94% |
| NC(=O)C1=CN(C2OC(COP(=O)(O)OP(=O)(O)OC[C@H]3O[C@@H](n4cnc5c(N)ncnc54)C(OP(=O)(O)O)[C@H]3O)C(O)C2O)C=CC1 (stereo partly specified) | -0.66% |
| COc1cc(C2C(C(=O)Nc3ccc(F)cc3)=C(C)Nc3nc(CCCO)nn32)cc(OC)c1OC (stereo unspecified) | -1.54% |
| COc1ccc(-c2nnn(Cc3nc(N)nc(N4CCCCC4)n3)n2)cc1 | 2.3% |
| Cc1cc(Cl)c(S(=O)(=O)NCC2CCCO2)cc1OCC(N)=O (stereo unspecified) | -4.41% |
| CNc1ncnc2c1ncn2[C@@H]1O[C@H](CO)[C@H](O)C1O (stereo partly specified) | -3.44% |
| COc1ccccc1Oc1ccc(S(=O)(=O)Nc2cccnc2)cc1 | -4.43% |
| CC[C@@H]1Cc2cc(O)ccc2C2=C1c1ccc(O)cc1C[C@H]2CC | 14.4% |
| O=C(Nc1nsc(-c2ccccc2)n1)c1ccncc1 | 1.14% |
| CCCc1nc2ccccc2c(=O)n1NC(=O)c1c(O)c2ccccc2[nH]c1=O | -3.13% |

| SMILES | inhibition |
| --- | --- |
| Cc1[nH]c2ccccc2c1C(=O)CSCC(=O)O | -2.89% |
| CCCn1c(=O)c2ccccc2n2c(SCC(=O)/C(C#N)=C(\C)N)nnc12 | -5.05% |
| COc1ccc(C(=O)NCc2cn3ccccc3n2)cc1 | 2.11% |
| NC1CCN(O)C1=O (stereo unspecified) | -1.33% |
| CCCOC(=O)Cc1c(O)c2ccccc2[nH]c1=O | 1.56% |
| Cc1cccc(Cn2c(N3CCN(c4ccccc4)CC3)nc3c2c(=O)n(C)c(=O)n3C)c1 | -2.67% |
| CN(c1ccc(C(=O)NCCC2=CCCCC2)cc1)S(C)(=O)=O | -2.17% |
| O=C(NCCCN1CCN(Cc2ccccc2)CC1)C1CCN(S(=O)(=O)N2CCCC2)CC1 | -1.77% |
| Cc1ccc(C2(c3ccc(C)cc3)NC(=O)N(Cc3c(C)noc3C)C2=O)cc1 | 1.01% |
| O=C(CCC(=O)OCC(F)(F)C(F)F)NCc1ccccc1 | -3.91% |
| CCCC(C(=O)NCc1ccco1)N(C(=O)CNS(=O)(=O)c1ccccc1)C1CCCC1 (stereo unspecified) | -1.3% |
| CCOc1ccc(N(CC(=O)NCc2ccc(OC)cc2)S(=O)(=O)c2c(C)noc2C)cc1 | -5.24% |
| CC1CN(c2cc(=O)n(-c3cccc(Br)c3)c(=O)[nH]2)CC(C)O1 (stereo unspecified) | 1.65% |
| Cc1ccnc(N2C(=O)c3ccccc3C2Nc2ccc3c(c2)OCCO3)c1 (stereo unspecified) | 1.75% |
| COc1ccc(-n2nc3c(c2NC(=O)Cc2cccc(C)c2)CS(=O)C3)cc1 (stereo unspecified) | -2.13% |
| Cc1ccc(S(=O)(=O)N(C)CC(=O)NC2CCCC2)cc1 | -0.25% |
| COc1ccc(CNC2CCCCC2)cc1 | -2.8% |
| COc1nc(Oc2ccc(=O)n(C)n2)nc(N(C)C)n1 | -0.95% |
| COc1ccc(C2CC(c3ccc(C)cc3)Nc3ncnn32)cc1 (stereo unspecified) | -1.24% |
| Cc1c(C(=O)OCC(=O)N(CCC#N)c2ccccc2)oc2c1ccc1ccccc12 | 0.74% |
| CC(C)C(c1nnnn1C1CCCC1)N1CCN(c2ccccc2F)CC1 (stereo unspecified) | -0.85% |

| SMILES | inhibition |
| --- | --- |
| NS(=O)(=O)c1ccc(CCNC(=O)Nc2ccc(Cl)cc2)cc1 | -2.49% |
| COc1cc2c(cc1OC)C(c1ccncc1)CC(=O)N2 (stereo unspecified) | -0.47% |
| CCC(=O)Nc1cccc(NC(=O)CSc2nnc(-c3ccc(NS(C)(=O)=O)cc3)n2C)c1 | -0.45% |
| CC(=O)c1c(C)c[nH]c1C | 3.14% |
| O=C(CCOc1ccccc1)NCc1ccccc1 | 2.46% |
| Oc1cc2c(cc1O)CN(C(=S)NCCc1ccc(Cl)cc1)CCC2 | 77.6% (active) |
| CC(C)(C)c1ccc(NC(=O)NCc2ccco2)cc1 | -5.65% |
| Nc1ccc2c3c(cccc13)C(=O)NC2=O | 7.71% |
| CC(=O)C1=C(O)C(=O)N(c2ccc(S(N)(=O)=O)cc2)C1c1ccccc1F (stereo unspecified) | -1.25% |
| CCCCSc1nnc(-c2ccc(NC(=O)CC)cc2)n1C | -0.77% |
| Cc1ccc(C)c(NC(=O)C2CC(=O)N(C(C)C)C2)c1 (stereo unspecified) | -3.18% |
| CCOc1ccccc1C1CC(c2ccccc2)Nc2nc(N)nn21 (stereo unspecified) | 0.5% |
| CCOc1ccc(CCNC(=O)C2CCN(c3ccc(N4CCOCC4)nn3)CC2)cc1OCC | -1.25% |
| CC(C)n1c(NCc2c[nH]c3ccccc23)nc2ccccc21 | 1.28% |
| CCCn1cc(SCC(N)=O)c2ccccc21 | -4.04% |
| CCOC(=O)C1CCN(C(=O)COc2cc(C)c(Br)c(C)c2)CC1 | -0.95% |
| N#C/C(=C\c1ccc(O)c(O)c1)C(=O)NCc1ccccc1 | 77.1% (active) |
| O=C(Nc1ccc(NC(=O)c2cccs2)cn1)c1ccco1 | -0.15% |
| O=c1cc(CSc2ccccn2)nc(N2CCN(c3ccccc3)CC2)[nH]1 | -2.49% |
